Laboratory results taken from PubChem BioAssay (NCI).
The panel holds about 83,000 compounds, 20% with a hit somewhere; the sample as a whole holds those more often.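 Plates (96-well) were seeded with cells, treated with compound at one concentration, and incubated for 48 hours before percent growth was determined.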 Unmarked numbers belong to inactive results. Activity calls are given as the source filed them. How the source made its calls: active means growth percent below 10; inactive means the rest.

Key:
Experiment in all cases: NCI-60 one-dose screen, 48 h (100 = growth as untreated, 0 = no growth, -100 = all killed)
Conditions in all cases: 10 µM unless noted
SK-MEL-2 melanoma = test system: SK-MEL-2 melanoma
EKVX NSCLC = test system: EKVX NSCLC
SN12C renal = test system: SN12C renal
UO-31 renal = test system: UO-31 renal
TK-10 renal = test system: TK-10 renal
ACHN renal = test system: ACHN renal
CAKI-1 renal = test system: CAKI-1 renal
A498 renal = test system: A498 renal
CCRF-CEM leukemia = test system: CCRF-CEM leukemia
MOLT-4 leukemia = test system: MOLT-4 leukemia

| Compound | growth (SK-MEL-2 melanoma) | growth (EKVX NSCLC) | growth (SN12C renal) | growth (UO-31 renal) | growth (TK-10 renal) | growth (ACHN renal) | growth (CAKI-1 renal) | growth (A498 renal) | growth (CCRF-CEM leukemia) | growth (MOLT-4 leukemia) |
| --- | --- | --- | --- | --- | --- | --- | --- | --- | --- | --- |
| Nc1ncnc2c1C(c1ccc([N+](=O)[O-])cc1)c1sc3c(F)cccc3c1O2 (stereo unspecified) | 107% | 98.4% | 97.1% | 68.4% | 129% | 89.8% | 74.9% | 97.8% | 94.3% | – |
| C[N+]1=C(/C=C\C=C\c2ccccc2)C(C)(C)c2ccccc21 | 10.9% | 31.5% | -2.25% (active) | 39.3% | 50.3% | 43.8% | 38.4% | 61.2% | -8.67% (active) | 0.0688% (active) |
| Cc1ccc(NC(=O)c2sc3nc(C)c(C(=O)c4ccccc4)cc3c2N)cc1 | 93.8% | 72.4% | 95.8% | 89.4% | 99.5% | 92.8% | 76.1% | 4.97% (active) | 94.3% | 104% |
| CCOC(=O)c1nc2c3ccccc3cnn2c1C(=O)c1ccc(OC)cc1 | 107% | 89.7% | 98.5% | 79.4% | 140% | 100% | 86.9% | 79.9% | 91.2% | – |
| Clc1ccc(CNc2ccc3nc(CCC4CCCCC4)[nH]c3c2)cc1 | 85.6% | 75.6% | 59.1% | 29.9% | 83.6% | 76.6% | 50.4% | 45.8% | 41.4% | 39.1% |
| C=C1CCC2C3(C)COC(c4ccc(NC(C)=O)cc4)OC3CCC2(C)C1C/C=C1/C(=O)OCC1O (stereo unspecified) | 84.4% | 39.6% | 91.6% | 68.3% | 75.3% | 65.8% | 87.7% | 57% | 27.3% | – |
| COc1ccc(/C=N/NC(=O)CN2CCN(c3cc4c(cc3F)c(=O)c(C(=O)O)cn4C3CC3)CC2)cc1O | 94.1% | 112% | 99.1% | 94.6% | 89.6% | 106% | 111% | 104% | 92.7% | 82.7% |
| COc1ccc(-c2ccc(-c3ccc(C(=N)N)cn3)s2)cc1Cl | -54% (active) | -58.4% (active) | -81% (active) | -89.9% (active) | -73.1% (active) | -98.2% (active) | -98.4% (active) | 99% | -36.1% (active) | -31.5% (active) |
| CC(=NCc1ccccc1)c1ccc(O)cc1O | 107% | 111% | 91.8% | 81.7% | 92.8% | 96.6% | 107% | 100% | 85% | 89.7% |
| COc1cc(/C=C(/c2ccccc2)[N+](=O)[O-])c(OC)c2c1OCO2 | -23% (active) | -10.5% (active) | -39% (active) | -100% (active) | -88.1% (active) | -70.1% (active) | -65.2% (active) | -14% (active) | -6.26% (active) | – |
| COc1ccc(-c2nn3c(-c4cc(F)c(Cl)cc4Cl)nnc3s2)cc1 | 66.8% | 75.4% | 72.5% | 49.7% | 105% | 66.7% | 37.7% | 65.9% | 9.61% (active) | 21.6% |
| CCN1C(=O)/C(=c2\sc3n(c2=O)C2C(NN=3)N(CC)C(=O)N2CC)c2ccccc21 (stereo unspecified) | 60.1% | 65% | 29.1% | 51.2% | 76.6% | 38.5% | 45.7% | -25.4% (active) | 25.7% | 26.6% |
| O=C1C(Nc2ccc(Cl)cc2)=C(I)C(=O)c2ncccc21 | 70% | 62.2% | -22.1% (active) | -51% (active) | 47.5% | -98.8% (active) | -17% (active) | 99.6% | 6.74% (active) | -1.19% (active) |
